Source: PubChem BioAssay (NCI)
Values joined by “and” are separate entries in the source; they are usually repeats but may differ in a detail not shown here. Identical values can stand only once. Compounds without any hit were thinned out: in the full panel of roughly 83,000, 20% have a hit.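 A percent growth of 40 corresponds to 60% growth inhibition; 0 means no net growth; -100 means all cells died. Active threshold: below 10.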

How the values were obtained:
Experiment in all cases: NCI-60 one-dose screen, 48 h (100 = growth as untreated, 0 = no growth, -100 = all killed)
Conditions in all cases: 10 µM unless noted
NCI-H23 lung = tested on: NCI-H23 lung
NCI-H226 lung = tested on: NCI-H226 lung
NCI-H322M lung = tested on: NCI-H322M lung
HOP-62 NSCLC = tested on: HOP-62 NSCLC
NCI-H460 lung = tested on: NCI-H460 lung
HOP-92 NSCLC = tested on: HOP-92 NSCLC
NCI-H522 lung = tested on: NCI-H522 lung
A549/ATCC NSCLC = tested on: A549/ATCC NSCLC
786-0 renal = tested on: 786-0 renal
COLO 205 colon = tested on: COLO 205 colon
DU-145 prostate = tested on: DU-145 prostate
K-562 leukemia = tested on: K-562 leukemia
MALME-3M melanoma = tested on: MALME-3M melanoma
MDA-MB-231 breast = tested on: MDA-MB-231 breast
RXF 393 renal = tested on: RXF 393 renal
SF-268 CNS = tested on: SF-268 CNS
SF-295 CNS = tested on: SF-295 CNS
SF-539 CNS = tested on: SF-539 CNS
UACC-257 melanoma = tested on: UACC-257 melanoma
M14 melanoma = tested on: M14 melanoma

Measured: growth

O=C1c2cccnc2-c2ncccc21
inactive: NCI-H23 lung 105% [100 µM] | NCI-H226 lung 90% [100 µM] | NCI-H322M lung 101% [100 µM] | HOP-62 NSCLC 96.9% [100 µM] | NCI-H460 lung 111% [100 µM] | HOP-92 NSCLC 96.7% [100 µM] | NCI-H522 lung 104% [100 µM] | A549/ATCC NSCLC 97.7% [100 µM] | 786-0 renal 93.1% [100 µM] | COLO 205 colon 123% [100 µM] | DU-145 prostate 112% [100 µM] | K-562 leukemia 115% [100 µM] | MALME-3M melanoma 103% [100 µM] | MDA-MB-231 breast 118% [100 µM] | RXF 393 renal 109% [100 µM] | SF-268 CNS 106% [100 µM] | SF-295 CNS 103% [100 µM] | SF-539 CNS 104% [100 µM] | UACC-257 melanoma 98% [100 µM] | M14 melanoma 104% [100 µM]

Cc1ccc(NC(=S)N/C=C(\c2ccccc2)S(=O)Cc2ccccc2)c(C)c1 (stereo not given)
inactive: NCI-H23 lung 99.7% | NCI-H226 lung 90.2% | NCI-H322M lung 94.8% | HOP-62 NSCLC 95.8% | NCI-H460 lung 101% | HOP-92 NSCLC 80.1% | NCI-H522 lung 90.5% | A549/ATCC NSCLC 97.7% | 786-0 renal 98.2% | COLO 205 colon 104% | DU-145 prostate 109% | K-562 leukemia 98.2% | MALME-3M melanoma 106% | MDA-MB-231 breast 104% | RXF 393 renal 106% | SF-268 CNS 101% | SF-295 CNS 98.9% | SF-539 CNS 103% | UACC-257 melanoma 98.9% | M14 melanoma 97.3%

CCOC(=O)CN1CCC(C(=O)OCC)CC1
inactive: NCI-H23 lung 102% | NCI-H226 lung 107% | NCI-H322M lung 124% | HOP-62 NSCLC 98.9% | NCI-H460 lung 108% | HOP-92 NSCLC 92.3% | NCI-H522 lung 96.1% | A549/ATCC NSCLC 103% | 786-0 renal 109% | COLO 205 colon 112% | DU-145 prostate 118% | K-562 leukemia 118% | MALME-3M melanoma 111% | MDA-MB-231 breast 103% | RXF 393 renal 127% | SF-268 CNS 113% | SF-295 CNS 119% | SF-539 CNS 117% | UACC-257 melanoma 110% | M14 melanoma 105%

CN(C)CC(CN(C)C)C(O)c1ccccc1 (stereo not given)
inactive: NCI-H23 lung 106% | NCI-H226 lung 96.6% | NCI-H322M lung 103% | HOP-62 NSCLC 91.4% | NCI-H460 lung 112% | HOP-92 NSCLC 97.9% | NCI-H522 lung 76.4% | A549/ATCC NSCLC 91.5% | 786-0 renal 96.6% | COLO 205 colon 110% | DU-145 prostate 110% | K-562 leukemia 94.5% | MALME-3M melanoma 105% | MDA-MB-231 breast 114% | RXF 393 renal 110% | SF-268 CNS 99% | SF-295 CNS 96.9% | SF-539 CNS 90.7% | UACC-257 melanoma 102% | M14 melanoma 96.4%

CC1(CO)CCCC1NCCNC1CCCC1(C)CO (stereo not given)
inactive: NCI-H23 lung 109% and 107% | NCI-H226 lung 99.5% and 102% | NCI-H322M lung 139% and 98.2% | HOP-62 NSCLC 109% and 100% | NCI-H460 lung 104% and 112% | HOP-92 NSCLC 82.8% and 101% | NCI-H522 lung 94.3% | A549/ATCC NSCLC 105% and 104% | 786-0 renal 101% and 102% | COLO 205 colon 114% and 103% | DU-145 prostate 120% and 88.9% | K-562 leukemia 110% and 99% | MALME-3M melanoma 116% and 103% | MDA-MB-231 breast 92.2% and 113% | RXF 393 renal 109% and 119% | SF-268 CNS 115% and 105% | SF-295 CNS 94.9% and 105% | SF-539 CNS 103% and 105% | UACC-257 melanoma 100% | M14 melanoma 96.7% and 103%

O=c1[nH]c(=O)n(C2OC(CO)C(O)C2O)cc1I (stereo not given)
inactive: NCI-H23 lung 104% and 108% | NCI-H226 lung 91.8% and 117% | NCI-H322M lung 100% and 102% | HOP-62 NSCLC 101% and 96.4% | NCI-H460 lung 116% and 125% | HOP-92 NSCLC 77.7% | NCI-H522 lung 80.5% and 112% | A549/ATCC NSCLC 96.3% and 100% | 786-0 renal 105% and 108% | COLO 205 colon 114% and 102% | DU-145 prostate 117% and 112% | K-562 leukemia 95.1% and 128% | MALME-3M melanoma 100% and 107% | MDA-MB-231 breast 109% and 111% | RXF 393 renal 114% and 123% | SF-268 CNS 102% and 112% | SF-295 CNS 125% and 102% | SF-539 CNS 105% and 102% | UACC-257 melanoma 97.3% and 101% | M14 melanoma 104% and 90.5%
